Test results: PubChem BioAssay
Calls of active or inactive are those of the source.

Columns and labels:
[1] = binders of probe aFSTL3 on microarray, primary screen, stem cell growth factor project, biochemical, small-molecule microarray, fluorescence 635/667 (AID 1064); conditions: higher = more signal;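 further: measures binding of the biotinylated anti-FSTL3 antibody to printed compounds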
[2] = binders from COS7 lysate, DM2A8 probe, primary screen, torsin A project, cell lysate, small-molecule microarray, fluorescence 635/667 (AID 1065); conditions: higher = more signal, COS7 lysate expressing mutant human TOR1A
[3] = binders of probe aFGF2 on microarray, primary screen, stem cell growth factor project, biochemical, small-molecule microarray, fluorescence 635/667 (AID 1067); conditions: higher = more signal;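 further: measures binding of biotinylated aFGF2 protein to printed compounds on slides; z-score merges feature fluorescence and signal-to-noise across triplicate slides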
[4] = binders of probe aFGF10 on microarray, primary screen, stem cell growth factor project, biochemical, small-molecule microarray, fluorescence 635/667 (AID 1071); conditions: higher = more signal;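 further: score merges 667 nm spot intensity and signal to noise from triplicate slides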
[5] = molecular target: Neurogenic locus notch homolog protein 2 (Homo sapiens) (UniProt Q04721); test: Notch2 binders on small-molecule microarrays, primary screen, biochemical, small-molecule microarray, 635 nm fluorescence, stem cell growth factors (AID 1073); conditions: Notch2 binding, higher = more signal
Neurogenic locus notch homolog protein 2 (Homo sapiens), sequence (Q04721 whole entry, looked up, canonical isoform): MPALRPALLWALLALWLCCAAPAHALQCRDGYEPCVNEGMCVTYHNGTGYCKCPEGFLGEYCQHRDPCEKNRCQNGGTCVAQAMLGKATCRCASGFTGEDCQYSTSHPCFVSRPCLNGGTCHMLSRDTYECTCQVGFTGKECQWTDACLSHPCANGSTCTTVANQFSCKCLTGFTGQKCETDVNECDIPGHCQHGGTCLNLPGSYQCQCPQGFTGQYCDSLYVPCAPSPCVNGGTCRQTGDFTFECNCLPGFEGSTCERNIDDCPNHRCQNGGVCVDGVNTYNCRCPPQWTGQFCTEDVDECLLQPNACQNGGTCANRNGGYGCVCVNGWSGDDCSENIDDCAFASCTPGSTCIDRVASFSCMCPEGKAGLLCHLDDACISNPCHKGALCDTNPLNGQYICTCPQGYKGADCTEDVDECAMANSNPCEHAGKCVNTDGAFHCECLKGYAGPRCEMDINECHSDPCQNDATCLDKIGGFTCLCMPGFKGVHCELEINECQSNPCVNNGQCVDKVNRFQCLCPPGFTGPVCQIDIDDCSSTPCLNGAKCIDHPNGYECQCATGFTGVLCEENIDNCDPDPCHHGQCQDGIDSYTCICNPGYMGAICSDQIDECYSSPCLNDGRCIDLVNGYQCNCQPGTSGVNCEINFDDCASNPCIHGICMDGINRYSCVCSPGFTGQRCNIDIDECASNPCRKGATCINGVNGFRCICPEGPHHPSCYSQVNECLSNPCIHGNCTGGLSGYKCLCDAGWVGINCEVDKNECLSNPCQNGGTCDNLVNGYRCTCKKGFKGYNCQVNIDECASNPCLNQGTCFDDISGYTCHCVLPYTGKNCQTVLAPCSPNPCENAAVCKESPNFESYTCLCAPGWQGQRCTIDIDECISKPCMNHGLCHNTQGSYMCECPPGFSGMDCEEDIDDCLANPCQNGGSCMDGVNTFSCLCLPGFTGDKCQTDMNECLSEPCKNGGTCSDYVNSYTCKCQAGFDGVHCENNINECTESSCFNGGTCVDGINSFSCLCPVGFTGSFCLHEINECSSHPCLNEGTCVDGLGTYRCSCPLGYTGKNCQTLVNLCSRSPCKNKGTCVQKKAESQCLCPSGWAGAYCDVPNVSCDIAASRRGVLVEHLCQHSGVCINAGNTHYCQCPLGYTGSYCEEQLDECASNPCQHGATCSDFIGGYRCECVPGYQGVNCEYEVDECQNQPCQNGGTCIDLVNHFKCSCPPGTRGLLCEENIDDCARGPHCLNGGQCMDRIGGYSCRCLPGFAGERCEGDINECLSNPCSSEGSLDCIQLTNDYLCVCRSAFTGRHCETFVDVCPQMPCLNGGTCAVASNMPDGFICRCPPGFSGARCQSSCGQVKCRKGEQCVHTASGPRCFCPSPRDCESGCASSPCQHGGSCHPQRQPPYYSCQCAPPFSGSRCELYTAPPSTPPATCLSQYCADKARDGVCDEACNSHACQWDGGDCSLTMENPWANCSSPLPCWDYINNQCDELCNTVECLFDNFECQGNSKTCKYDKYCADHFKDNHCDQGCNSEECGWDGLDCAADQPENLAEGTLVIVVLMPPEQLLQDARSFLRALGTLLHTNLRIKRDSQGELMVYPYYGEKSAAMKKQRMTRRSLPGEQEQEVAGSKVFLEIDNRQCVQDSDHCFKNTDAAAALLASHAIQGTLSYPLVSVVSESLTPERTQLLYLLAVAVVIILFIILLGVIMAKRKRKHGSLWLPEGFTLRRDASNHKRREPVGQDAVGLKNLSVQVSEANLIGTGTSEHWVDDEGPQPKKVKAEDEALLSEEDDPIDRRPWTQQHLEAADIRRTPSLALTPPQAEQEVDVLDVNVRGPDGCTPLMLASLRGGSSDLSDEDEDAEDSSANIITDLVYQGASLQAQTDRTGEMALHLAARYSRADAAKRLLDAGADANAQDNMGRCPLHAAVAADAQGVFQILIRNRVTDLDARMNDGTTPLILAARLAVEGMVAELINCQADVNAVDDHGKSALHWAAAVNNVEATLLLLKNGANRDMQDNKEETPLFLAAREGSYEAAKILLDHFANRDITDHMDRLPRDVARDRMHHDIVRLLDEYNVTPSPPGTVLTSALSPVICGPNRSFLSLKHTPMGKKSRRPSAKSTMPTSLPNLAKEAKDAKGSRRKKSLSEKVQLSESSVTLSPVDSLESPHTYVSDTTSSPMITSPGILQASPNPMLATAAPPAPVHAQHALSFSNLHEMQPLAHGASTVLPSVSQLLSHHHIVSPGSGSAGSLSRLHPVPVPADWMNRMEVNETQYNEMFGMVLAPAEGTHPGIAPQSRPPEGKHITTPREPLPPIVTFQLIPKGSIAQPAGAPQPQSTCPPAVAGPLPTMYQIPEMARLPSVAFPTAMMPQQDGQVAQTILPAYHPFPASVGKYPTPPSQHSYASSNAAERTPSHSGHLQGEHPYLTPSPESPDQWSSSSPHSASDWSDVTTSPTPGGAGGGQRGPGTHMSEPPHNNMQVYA

[6] = molecular target: Pro-neuregulin-1, membrane-bound isoform (Homo sapiens) (UniProt Q02297); test: NRG1 binders on small-molecule microarrays, primary screen, psychiatric disease protein project, biochemical, small-molecule microarray, fluorescence 635/667 (AID 1075); conditions: NRG1 binding, 635 nm fluorescence, higher = more signal;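 further: score combines 667 nm spot fluorescence with signal to noise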
Pro-neuregulin-1, membrane-bound isoform (Homo sapiens), sequence (Q02297 whole entry, looked up, the tested form may be a part, canonical isoform): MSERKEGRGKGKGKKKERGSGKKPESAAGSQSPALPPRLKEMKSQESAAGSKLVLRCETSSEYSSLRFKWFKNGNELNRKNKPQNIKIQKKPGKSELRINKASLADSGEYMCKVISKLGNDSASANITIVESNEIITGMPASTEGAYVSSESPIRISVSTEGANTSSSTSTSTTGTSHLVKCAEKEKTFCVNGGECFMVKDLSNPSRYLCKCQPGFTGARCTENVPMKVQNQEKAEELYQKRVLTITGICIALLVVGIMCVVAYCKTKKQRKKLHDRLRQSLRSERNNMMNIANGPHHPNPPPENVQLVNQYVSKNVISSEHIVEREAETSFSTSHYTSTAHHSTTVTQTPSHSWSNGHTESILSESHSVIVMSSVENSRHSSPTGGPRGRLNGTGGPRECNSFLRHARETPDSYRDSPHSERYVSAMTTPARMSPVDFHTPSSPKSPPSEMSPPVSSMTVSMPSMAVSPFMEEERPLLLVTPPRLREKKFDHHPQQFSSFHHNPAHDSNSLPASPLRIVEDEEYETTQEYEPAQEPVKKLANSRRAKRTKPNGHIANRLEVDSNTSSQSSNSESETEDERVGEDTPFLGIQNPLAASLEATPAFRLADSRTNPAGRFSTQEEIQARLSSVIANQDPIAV

[7] = system: Neuregulin-1 EGF-like domain; test: binders of neuregulin-1 EGF-like domain, primary screen, biochemical, small-molecule microarray, 635 nm fluorescence (AID 1081); conditions: small-molecule microarray binding, higher = more signal;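 further: binding of the protein to compounds printed on small-molecule microarray slides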
[8] = FRG1 promoter luciferase signal modulators, primary screen, FRG1 inhibition for FSHD, cell-based, C2C12 myotubes, firefly/Renilla luciferase, luminescence (AID 1084); conditions: higher = more signal, called active from +8 up or from −8 down
[9] = binders of probe aFST on microarray, primary screen, stem cell growth factor project, biochemical, small-molecule microarray, fluorescence 635/667 (AID 1086); conditions: higher = more signal;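 further: score merges 667 nm fluorescence with signal-to-noise of each printed compound spot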
[10] = binders of probe aHhip on microarray, primary screen, stem cell growth factor project, biochemical, small-molecule microarray, fluorescence 635/667 (AID 1087); conditions: higher = more signal;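 further: score merges spot fluorescence at 667nm with spot signal to noise ratio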
[11] = system: PRMT1 (protein arginine N-methyltransferase 1); test: PRMT1 binders on small-molecule microarrays, primary screen, biochemical, small-molecule microarray, 635 nm fluorescence (AID 1088); conditions: small-molecule microarray binding, higher = more signal;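 further: binding of Prmt1 protein to compounds spotted on small-molecule microarray slides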
[12] = yeast growth modulation, basal conditions, primary screen, YJM789 clinical isolate, OD600, 24 h (AID 1089);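 further: growth of clinical yeast isolate S. cerevisiae YJM 789 seeded 1000 cells per well; test concentration not given here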; conditions: S. cerevisiae YJM789 growth, higher = more signal, called active from +8 up or from −8 down
[13] = fission yeast growth modulation, primary screen, strain 972, OD600, 24 h, no modulator (AID 1090);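 further: basal condition with compound alone and no growth modifier present; test concentration not given here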; conditions: S. pombe 972 growth, higher = more signal, called active from +8 up or from −8 down
[14] = S. cerevisiae growth modulation with rapamycin, primary screen, strain BY4716, OD600, 96 h (AID 1091); conditions: higher = more signal, called active from +8 up or from −8 down; further: test concentration not given here
[15] = molecular target: Torsin-1A-interacting protein 2 (Homo sapiens) (UniProt Q8NFQ8); test: LULL1 binders on small-molecule microarray, primary screen, cell lysate, human LULL1 lysate, 635/667 nm fluorescence (AID 1092); conditions: hLULL1 lysate binding, 635 nm fluorescence, higher = more signal;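 further: probe is lysate of COS7 cells overexpressing human LULL1; score merges per-feature 667 nm fluorescence with signal-to-noise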
Torsin-1A-interacting protein 2 (Homo sapiens), sequence (Q8NFQ8 whole entry, looked up): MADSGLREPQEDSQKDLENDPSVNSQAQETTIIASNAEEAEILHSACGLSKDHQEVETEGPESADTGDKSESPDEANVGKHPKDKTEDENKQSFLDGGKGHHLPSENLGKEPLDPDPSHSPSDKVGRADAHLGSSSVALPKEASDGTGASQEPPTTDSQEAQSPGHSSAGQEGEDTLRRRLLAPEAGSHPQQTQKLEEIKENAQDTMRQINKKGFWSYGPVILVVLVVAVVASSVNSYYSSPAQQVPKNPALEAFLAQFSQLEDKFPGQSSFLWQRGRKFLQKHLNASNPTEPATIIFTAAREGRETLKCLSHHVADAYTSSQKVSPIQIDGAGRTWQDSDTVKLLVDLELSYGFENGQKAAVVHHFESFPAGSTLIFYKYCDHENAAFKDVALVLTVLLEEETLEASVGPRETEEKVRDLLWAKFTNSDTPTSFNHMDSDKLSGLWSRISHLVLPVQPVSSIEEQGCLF

[16] = E. coli growth modulation, two-sided OD650, primary screen, E. coli filamentation project, strain DRC41, 24 h (AID 1093); conditions: OD650, 24 h, higher = more signal, called active from +8 up or from −8 down;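 further: MC1000 strain lacking acrAB efflux and sulA so SOS filamentation is blocked; test concentration not given here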
[17] = small-molecule microarray binders of probe aLefty2, primary screen, biochemical, biotinylated probe, 635/667 nm fluorescence (AID 1094); conditions: higher = more signal;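 further: score merges spot fluorescence near 667 nm with spot signal-to-noise ratio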
[18] = system: Noggin (protein binding on small-molecule microarray); test: Noggin binders on small-molecule microarray, primary screen, biochemical, 635/667 nm fluorescence (AID 1095); conditions: 635 nm fluorescence, higher = more signal;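 further: score merges 667 nm feature fluorescence with signal to noise over triplicate slides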
[19] = molecular target: Neurogenic locus notch homolog protein 3 (Homo sapiens) (UniProt Q9UM47); test: NOTCH3 binders on small-molecule microarray, primary screen, biochemical, 635/667 nm fluorescence (AID 1096); conditions: NOTCH3 binding, 635 nm fluorescence, higher = more signal
[20] = small-molecule microarray binders of probe aEGFR, primary screen, biochemical, biotinylated probe, 635/667 nm fluorescence (AID 1097); conditions: higher = more signal;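 further: probe is a biotinylated anti-EGFR antibody binding compounds printed on slides; score combines fluorescence near 667 nm and signal to noise of each spot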

Row | SMILES | composite z-score [1] | composite z-score [2] | composite z-score [3] | composite z-score [4] | composite z-score [5] | composite z-score [6] | composite z-score [7] | z-score [8] | composite z-score [9] | composite z-score [10] | composite z-score [11] | z-score [12] | z-score [13] | z-score [14] | composite z-score [15] | z-score [16] | composite z-score [17] | composite z-score [18] | composite z-score [19] | composite z-score [20]
1 | CCOC(=O)C[C@H]1[C@H](OC(=O)c2ccc(C(=O)c3ccccc3)cc2)[C@@H](NC(=O)c2ccccc2)c2cc(OCCCO)ccc2N1C(=O)Cc1ccc(OC)cc1 | 0.0814 | 0.128 | -0.0502 | 0.153 | 0.12 | -0.126 | 0.532 | -1.09 (inactive) | 0.0512 | -0.0237 | 0.355 | 0.0572 (inactive) | -0.682 (inactive) | -0.0292 (inactive) | 0.84 | 0.0663 (inactive) | 0.0283 | 0.49 | 0.0805 | -0.142
2 | COCC(=C=CC[C@@H](O)c1cccc(OCCO)c1)C[C@@H](O)c1ccccn1 | -0.19 | 0.0883 | -0.0707 | 0.338 | -0.17 | 1.11 | 1.3 | 0.93 (inactive) | -0.27 | 0.176 | 0.523 | 1.09 (inactive) | -0.416 (inactive) | -0.648 (inactive) | 1.12 | 0.257 (inactive) | -0.193 | 0.657 | 0.599 | -0.137
3 | COC(=O)[C@@]1(Cc2ccc(F)cc2)[C@H]2c3cc(C(=O)N4CCCC4)n(CCCNc4ncc(C(F)(F)F)cc4Cl)c3C[C@H]2CN1C(=O)c1ccccc1 | 0.785 | -0.245 | 0.222 | 0.564 | 1.66 | 1.73 | 1.3 | 0.506 (inactive) | 0.977 | 0.449 | -0.954 | 1.62 (inactive) | 2.15 (inactive) | 2.65 (inactive) | 2.65 | -0.87 (inactive) | 0.83 | -0.756 | 0.696 | 0.476
4 | C=CC(=C)[C@H]1Oc2ccccc2S(=O)(=O)N2CCC[C@@H]12 | 0.289 | 0.196 | -0.116 | -0.185 | -0.128 | -0.57 | -0.595 | -0.0188 (inactive) | 0.303 | -0.329 | -1.3 | -0.946 (inactive) | -2.71 (inactive) | -0.601 (inactive) | -0.562 | -0.504 (inactive) | 0.0189 | 0.518 | -0.406 | -0.152
5 | Cc1ccc(N2C(=O)c3ccccc3[C@@H](C(=O)NC3CC3)[C@@H]2c2ccc(CO)cc2)nc1 | 1.17 | -0.78 | -0.149 | -1.26 | -1.63 | -1.14 | 0.058 | 0.554 (inactive) | -0.479 | -0.134 | -1.57 | -1.31 (inactive) | -0.916 (inactive) | -0.486 (inactive) | 2.35 | 0.387 (inactive) | 0.297 | -0.912 | -1.44 | -0.281
6 | C=C(CCCC)/C(=C/C[C@@H](OC(C)=O)c1ccc(OCCO)cc1)c1cnc2ccccc2c1 | 0.0374 | 0.372 | -0.0598 | 0.242 | 0.913 | 0.952 | 1.01 | -1.51 (inactive) | -0.156 | -0.0618 | 1.56 | 0.273 (inactive) | -1.44 (inactive) | -0.245 (inactive) | 2.01 | 0.796 (inactive) | -0.132 | 0.542 | 0.857 | 0.0507
7 | C[C@H]1C2[C@H](Cc3ccccc3)NC(=O)[C@]23C(=O)N[C@H](Cc2ccccc2)C(=O)N2CCC[C@H]2C(=O)NC/C=C\C/C=C/C3[C@@H]2O[C@]12C (stereo not given in full) | -0.4 | -0.217 | -0.0439 | 0.293 | 0.451 | 0.455 | -0.473 | 1.59 (inactive) | 0.0114 | -0.236 | 0.178 | -0.662 (inactive) | -1.06 (inactive) | -1.19 (inactive) | 0.392 | 0.132 (inactive) | -0.175 | 0.177 | 0.492 | -0.13
8 | C=C[C@H](CO[Si](CC)(CC)CC)N(Cc1ccc(OC(C)=O)c(OC)c1)S(=O)(=O)c1ccc(Br)cc1 | 0.572 | 1.64 | 0.365 | 0.326 | -0.156 | 1.27 | 1.05 | -2.48 (inactive) | 1.22 | -0.0788 | 0.87 | -1.77 (inactive) | -1.01 (inactive) | 0.196 (inactive) | 1.6 | 0.415 (inactive) | 0.476 | -0.0715 | -0.334 | 0.0819
9 | Cc1ccc(S[C@]2(C(=O)NCCCN(C)C)CC(=O)N(Cc3cc(C(F)(F)F)cc(C(F)(F)F)c3)[C@@H]2c2ccc(CO)cc2I)cc1 | 0.746 | 0.0752 | -0.0894 | -0.21 | -1.21 | 2.07 | 0.634 | 0.452 (inactive) | -0.191 | -0.0994 | -0.371 | -1.17 (inactive) | -3.06 (inactive) | 1.03 (inactive) | 1.77 | 0.888 (inactive) | 0.269 | -1.64 | -0.937 | -0.0246
10 | COC(=O)[C@@]1(Cc2ccc(OC)cc2)[C@H]2c3cc(C(=O)N4CCCC4)n(Cc4ccc(O)c(OC)c4)c3C[C@H]2CN1C(=O)c1ccccc1 | 1.41 | 1.14 | 0.694 | 0.777 | 1.1 | 1.83 | 1.1 | 0.665 (inactive) | 2.28 | 2.44 | -0.356 | 0.972 (inactive) | 1.19 (inactive) | 1.18 (inactive) | 3.39 | -0.456 (inactive) | 0.531 | -0.194 | 0.6 | 0.805
